The list is not random: actives were taken first. Their share in the collection is about 7.4%.
FXIIa inh mix = factor XIIa (human) inhibition, mixture screen; 62,000 compounds, 0.2% hits; AID 684; P00748; inhibition, % at 5 µM; purified FXIIa, fluorogenic substrate, pooled mixtures;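 further: 0% = enzyme without compound and 100% = no enzyme blank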
D1 mod = allosterically modulates the human D1 dopamine receptor | P21728 | B-score at 10 µM | HEK293 D1, CRE-luciferase, dopamine EC30 potentiation; actives deviate in either direction | 58,000 compounds, 5.9% hits;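 active means luminescence count or its row- and column-corrected plate score outside the 99.7% band of the plate's sample wells, on either side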
FXIa mix inh = blocks human factor XIa in pooled compound mixtures | AID 680 | inhibition, % at 5 µM | purified FXIa, fluorogenic substrate | P03951 | 62,000 compounds, 0.19% hits;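 further: each value is inhibition by a whole ten-compound pool holding the compound; 0% = enzyme with no mixture and 100% = wells lacking enzyme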
M1 agonist = activates the M1 muscarinic receptor; CHO-M1 cells, Fluo-4 calcium fluorescence, agonist mode; hits give high values; B-score at 10 µM; 64,000 compounds, 3% hits; AID 626;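 active means fluorescence rise, raw or as B-score row- and column-corrected plate score, outside the 99.7% band of its plate's samples, either direction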
DAT uptake mod = human DAT dopamine uptake with cocaine, either direction | Q01959 | LLC-PK1 hDAT cells, [14C]-dopamine uptake with cocaine IC80; actives deviate in either direction | 110,000 compounds, 1.3% hits | AID 449768 | B-score at 10 µM;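 active means Z score or B-score, a plate-position-corrected score, falls beyond the plate's 99.7% confidence bounds, in either direction; inactive means both scores lie inside the 99.7% bounds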;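 further: scored against the spread of the other compound wells on the same plate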
Target sequence (Q01959 whole entry, looked up): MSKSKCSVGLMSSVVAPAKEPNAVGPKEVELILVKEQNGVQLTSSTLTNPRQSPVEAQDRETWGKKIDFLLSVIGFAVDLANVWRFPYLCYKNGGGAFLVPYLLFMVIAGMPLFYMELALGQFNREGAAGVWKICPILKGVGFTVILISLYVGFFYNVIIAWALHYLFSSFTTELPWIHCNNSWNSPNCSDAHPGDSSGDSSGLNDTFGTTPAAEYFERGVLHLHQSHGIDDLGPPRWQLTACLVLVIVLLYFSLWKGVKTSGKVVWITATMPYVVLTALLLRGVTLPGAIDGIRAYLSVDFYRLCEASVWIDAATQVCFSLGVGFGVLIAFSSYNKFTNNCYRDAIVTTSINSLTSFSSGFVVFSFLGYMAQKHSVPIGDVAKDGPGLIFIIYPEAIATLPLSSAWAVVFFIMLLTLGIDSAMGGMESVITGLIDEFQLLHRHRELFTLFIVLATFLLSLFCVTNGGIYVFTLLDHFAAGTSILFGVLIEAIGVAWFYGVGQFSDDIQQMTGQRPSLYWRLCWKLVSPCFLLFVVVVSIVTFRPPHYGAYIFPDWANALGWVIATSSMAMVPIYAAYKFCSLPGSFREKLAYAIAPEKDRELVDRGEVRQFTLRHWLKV
M1 antagonist = M1 muscarinic receptor (rat) antagonism. B-score at 10 µM. 64,000 compounds, 3.4% hits. P08482. AID 628. CHO-M1 cells, Fluo-4 calcium, ACh EC80 antagonist mode; hits give low values;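 active means calcium fluorescence response, raw or row-and-column corrected B-score, differing from the plate sample mean either way at a set confidence level, mostly lower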
Numbers without * were called inactive; . = not tested or not shown. Unless noted, no stated cut-off is given here; in the data, active means inhibition above about 20% (passing the limit was not always enough); inactive means the rest.

SMILES | FXIIa inh mix | D1 mod | FXIa mix inh | M1 agonist | DAT uptake mod | M1 antagonist
c1ccc(-n2ncc3c(NCc4cccs4)ncnc32)cc1 | 0 | -2.7 | -17 | -1.4 | 1.1 | 0.92
CCn1cc(Br)c(-c2nc3ccccc3c(=O)n2N)n1 | 7 | -1.2 | 8 | 0.46 | -0.29 | 0.078
Cc1nn(-c2ccccc2)c(C)c1C(=O)OCC(=O)NC12CC3CC(CC(C3)C1)C2 | . | . | . | . | 3.1* | .
Cc1nnc(NC(=O)c2sc3ccccc3c2Cl)s1 | 5 | -6.4* | -11 | -0.34 | 0.71 | 0.5
Clc1ccc2noc(-c3ccccc3)c2c1 | . | . | . | . | 0.0095 | .
O=C(Nc1cccnc1N1CCOCC1)c1cc2ccccc2oc1=O | -6 | 4.2* | 4 | 0.45 | . | -0.072
COc1ccc2[nH]c3c(NCCCN4CCCC4=O)ncnc3c2c1 | . | . | . | . | 2.9* | .
O=C(CC1Oc2ccccc2NC1=O)NCc1ccc(Cl)cc1 (stereo not given) | 4 | -0.02 | 3 | 0.75 | 0.46 | 1.6
CC(NC(=O)Nc1cccc([N+](=O)[O-])c1)(C(F)(F)F)C(F)(F)F | . | . | . | . | -3* | .
COCCNC(=O)C1CCCN(c2ncccn2)C1 (stereo not given) | 4 | -0.082 | 9 | 0.51 | -0.59 | 0.28
COCCn1c(C)cc(C(=O)COC(=O)c2n[nH]c3ccccc23)c1C | 0 | -8.4* | 6 | -2 | 1.4 | -0.11
C=CCn1nnnc1SCC(=O)Nc1cccc(OC)c1 | -5 | 0.081 | 7 | -0.66 | -0.41 | 11*
CCCCn1cnc2c(c1=O)c1nc3ccccc3nc1n2Cc1ccc2c(c1)OCO2 | 3 | 0.79 | 5 | 0.008 | . | 0.32
O=C(c1coc(=O)c(Br)c1)N1CCOCC1 | . | -0.12 | . | 0.39 | -1 | 0.14
COc1cccc(-n2c(C)nnc2SCC#N)c1 | 4 | . | -1 | -0.41 | 0.031 | -0.036
CC(C)CCN1CN(S(=O)(=O)c2cccs2)c2nc3ccccc3nc21 | . | . | . | . | 0.25 | .
O=C(Nc1cccc(F)c1)N1CCN(C/C=C/c2ccccc2)CC1 | . | . | . | . | 2.2* | .
O=C(NCc1cccnc1)c1ccc(Cl)cc1[N+](=O)[O-] | . | . | . | . | 0.029 | .
O=C(O)C1CC=CCC1C(=O)Nc1ccc(S(=O)(=O)N2CCCc3ccccc32)cc1 (stereo not given) | 1 | -0.54 | 9 | 0.022 | 1.3* | 0.42
O=C(NCc1ccccc1)c1onc(CSc2ccccc2)c1C(=O)NCc1ccccc1 | . | . | . | . | 1.6* | .
CCOc1ccc(OCC)c(NC(=O)CSc2nc3c(c(=O)n(C)c(=O)n3C)n2C(C)C)c1 | 8 | 2.2 | 2 | -0.69 | 3* | 0.22
CCOCCn1c(SCc2ccc(C)cc2)nc2c1c(=O)[nH]c(=O)n2C | 2 | 1.4 | -5 | -0.016 | 0.51 | 0.7
CC(=O)/C=C(/C)NC(Cc1c[nH]c2ccccc12)C(=O)O (stereo not given) | 4 | -0.12 | -7 | -0.37 | -1.5 | 0.3
c1ccc2c(c1)CCN2CCN1CCc2ccccc21 | 2 | -3.2* | 9 | 0.0097 | -1.2 | 0.011
COC(=O)C(CC(C)C)NC(=O)c1ccc([N+](=O)[O-])cc1 (stereo not given) | . | . | . | . | -0.19 | .
SMILES | FXIIa inh mix | D1 mod | FXIa mix inh | M1 agonist | DAT uptake mod | M1 antagonist
CCOC(=O)c1oc2c(CN3CCN(C)CC3)c(O)ccc2c(=O)c1-c1ccccc1OC | 7 | 1.7 | 7 | 0.87 | -0.4 | 0.81*
O=S(=O)(c1ccccc1)c1nc(-c2ccccc2Cl)oc1NCCN1CCOCC1 | . | . | . | . | -0.028 | .
CCCn1c(NCc2ccc(C)o2)nc2ccccc21 | 10 | -1.6 | 26* | -0.41 | 1.8 | -0.44
CN(C)c1ccc(NC(=S)c2ccccn2)cc1 | 0 | -6.2* | 7 | 0.86 | . | -0.32
CCOC(=O)c1ccc(NC(=O)CSc2nnc(CNC(=O)c3ccccc3F)o2)cc1 | 6 | -0.2 | 9 | -1.3 | 0.095 | -0.0097
COC(=O)c1sccc1NC(=O)CSc1nnnn1-c1ccccc1F | 6 | -0.39 | 2 | 0.57 | -0.54 | -0.024
Cc1c(NC(=O)Cn2nc(C(=O)O)c3ccccc3c2=O)c(=O)n(-c2ccccc2)n1C | 0 | -0.64 | 5 | 0.41 | -0.53 | 1*
CC(C)(C)c1cc(CN2CCN(CCO)CC2)cc(C(C)(C)C)c1O | 7 | -1.3 | 3 | -0.64 | -0.98 | 0.17
O=C(CCC1CCCC1)c1c(O)c2ccccc2oc1=O | 13 | -3.1* | 7 | 8.2* | -3.2* | -2.1*
CS(=O)(=O)N(Cc1ccc(C(=O)NCCSCc2ccco2)cc1)c1ccccc1 | . | . | . | . | -0.2 | .
